The source of these data is PubChem BioAssay AID1159580 (chemical genetic matrix, 2015).

Screen size: about 5,500 compounds; about 2,000 (36%) were called active. Another 18% or so got no clear call; they are omitted. The list shows a part of the results. Values without a mark were called inactive. No stated cut-off is given here; in the data, active means normalized growth mostly below about 0.91 (no sharp cut-off); inconclusive means no clear call, values can overlap the other calls; inactive means mostly above about 0.92.

The nature of this test: chemical genetic growth profiling, strain panel (AID 1159580).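 Further: tested at 20 µM; growth read once vehicle control cultures reached saturation at 30 °C; 1 = growth at the plate median or of vehicle wells; lower values mean less growth of the strain.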 The settings on record: S. cerevisiae deletion strains, growth OD.
Setting [1] is: locus YAL040C, strain CLN3, hits give low values.
[2] abbreviates: locus YCL061C, strain MRC1 (second series), hits give low values.
[3] abbreviates: locus YDR363W, strain ESC2, hits give low values.
Where [4] appears, read: locus YER002W, strain NOP16, hits give low values.
[5] abbreviates: locus YGR078C, strain PAC10, hits give low values.
Setting [6] is: locus YMR263W, strain SAP30, hits give low values.
Where [7] appears, read: locus YMR307W, strain GAS1, hits give low values.
Where [8] appears, read: locus YNL153C, strain GIM3, hits give low values.
Where [9] appears, read: locus YNL175C, strain NOP13, hits give low values.
Where [10] appears, read: locus YNL197C, strain WHI3, hits give low values.
Where [11] appears, read: locus YNL224C, strain SQS1, hits give low values.
The mark [12] stands for this setting: locus YOR083W, strain WHI5 (second series), hits give low values.

In the case of `CN1C2CCC1CC(OC(c1ccccc1)c1ccc(Cl)cc1)C2` (stereo unspecified), the normalized growth under setting [1] was 1.01; the normalized growth under setting [2] is 1; the normalized growth (locus YDR150W, strain NUM1, hits give low values) is 0.997; the normalized growth under setting [3] is 0.958; the normalized growth under setting [4] is 1.04; the normalized growth under setting [5] is 1.02. Besides, the normalized growth is, setting by setting: (locus YGR229C, strain SMI1, hits give low values) 0.844 (active); under setting [6], 0.997; under setting [7], 0.994; under setting [8], 0.987; under setting [9], 1.04; under setting [10], 1.03. The normalized growth was 1.05 under setting [11]; 1.01 under setting [12]; 0.993 (locus YPL241C, strain CIN2, hits give low values).
With `CN1C2CCC1CC(OC(=O)c1c[nH]c3ccccc13)C2` (stereo unspecified), the normalized growth under setting [1] is 0.995; the normalized growth under setting [2] is 1; the normalized growth under setting [3] is 1.01; the normalized growth under setting [4] was 0.994; the normalized growth under setting [5] was 1.02; the normalized growth (locus YJR075W, strain HOC1, hits give low values) was 1. The normalized growth by setting is: under setting [6], 1; under setting [7], 1.01; (locus YNL128W, strain TEP1, hits give low values) 0.995; under setting [8], 1.01; under setting [9], 1; under setting [10], 1.02. Also, the normalized growth under setting [11] was 0.985; the normalized growth (locus YNL322C, strain KRE1, hits give low values) was 1.03; the normalized growth under setting [12] is 1.01; the normalized growth (locus YPL055C, strain LGE1, hits give low values) was 1.02.
